Shown are actives, neighbours in structure and some others; about 2.8% of the full set was active somewhere.
POLH inh: blocks human DNA polymerase eta activity | Q9Y253 | recombinant Pol eta, fluorescent DNA replication assay | Potency, µM (doses to about 114 µM), inactives show at the top dose activity change, negative = inhibition, usual class: inhibitors | 390,000 compounds, 1.2% hits; also: potency is read from the fitted curve at half-maximal effect; % is scaled to controls: 0 for no effect and ±100 for the full control effect
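Pol eta at 10 nM preincubated with compounds 15 min at room temperature; reaction started with fluorescent substrate (50 nM final) and read kinetically at 0 and 10 min.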
WRN helicase inh: WRN helicase (human) inhibition; Potency, µM (highest dose often 114 µM), inactives show top-dose activity change, negative = inhibition, usual class: inhibitors; WRN helicase unwinding, fluorescent forked duplex, kinetic; AID 651768; 360,000 compounds, 0.46% hits; also: potency is read from the fitted curve at half-maximal effect; % is scaled to controls: 0 for no effect and ±100 for the full control effect; nearly all actives have a fitted effect of over 55% in size
Target sequence (Q14191 whole entry, looked up): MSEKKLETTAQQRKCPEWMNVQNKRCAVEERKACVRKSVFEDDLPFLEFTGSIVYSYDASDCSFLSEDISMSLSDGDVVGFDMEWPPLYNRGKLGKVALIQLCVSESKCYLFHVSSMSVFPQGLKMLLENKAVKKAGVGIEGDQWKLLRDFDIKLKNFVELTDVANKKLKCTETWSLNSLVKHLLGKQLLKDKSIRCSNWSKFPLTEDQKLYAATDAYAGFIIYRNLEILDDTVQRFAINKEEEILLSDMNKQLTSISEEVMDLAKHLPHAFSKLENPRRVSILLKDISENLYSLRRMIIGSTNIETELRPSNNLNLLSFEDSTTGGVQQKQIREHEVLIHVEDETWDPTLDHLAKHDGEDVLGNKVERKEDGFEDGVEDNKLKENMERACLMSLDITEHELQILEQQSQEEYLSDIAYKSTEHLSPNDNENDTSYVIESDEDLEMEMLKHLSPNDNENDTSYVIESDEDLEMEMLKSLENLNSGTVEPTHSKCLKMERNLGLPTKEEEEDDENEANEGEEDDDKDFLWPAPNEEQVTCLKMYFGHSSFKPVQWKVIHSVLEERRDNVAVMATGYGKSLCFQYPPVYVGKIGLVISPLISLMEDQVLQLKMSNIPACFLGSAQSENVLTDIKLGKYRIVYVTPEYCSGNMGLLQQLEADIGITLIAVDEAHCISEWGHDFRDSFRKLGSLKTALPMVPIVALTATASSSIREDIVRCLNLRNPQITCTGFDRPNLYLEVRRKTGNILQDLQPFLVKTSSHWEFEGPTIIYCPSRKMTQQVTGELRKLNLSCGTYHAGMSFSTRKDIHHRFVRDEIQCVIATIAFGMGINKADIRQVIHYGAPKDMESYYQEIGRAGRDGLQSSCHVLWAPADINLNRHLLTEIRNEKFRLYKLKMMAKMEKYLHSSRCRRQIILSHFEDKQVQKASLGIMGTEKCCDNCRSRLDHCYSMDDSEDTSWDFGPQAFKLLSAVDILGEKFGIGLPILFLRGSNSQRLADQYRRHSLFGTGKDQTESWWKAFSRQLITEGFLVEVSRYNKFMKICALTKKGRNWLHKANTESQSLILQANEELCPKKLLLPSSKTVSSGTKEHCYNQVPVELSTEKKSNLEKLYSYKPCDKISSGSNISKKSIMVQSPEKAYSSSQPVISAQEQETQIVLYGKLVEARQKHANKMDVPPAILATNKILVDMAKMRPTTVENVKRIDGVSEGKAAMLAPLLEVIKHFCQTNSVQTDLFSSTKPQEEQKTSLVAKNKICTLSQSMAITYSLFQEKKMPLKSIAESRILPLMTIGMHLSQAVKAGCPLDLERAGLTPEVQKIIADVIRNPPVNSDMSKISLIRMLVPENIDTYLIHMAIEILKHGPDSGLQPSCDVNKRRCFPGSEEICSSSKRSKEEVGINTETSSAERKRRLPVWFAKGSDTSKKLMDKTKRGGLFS
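WRN at 20 nM final preincubated with compound 15 min at room temperature; reaction started with 100 nM fluorophore/quencher forked duplex oligonucleotide and 2 mM ATP final. Unwinding followed kinetically by red fluorescence (ex 525, em 598 nm).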
PI5P4K alpha inh: PI5P4K alpha (human) kinase inhibition; P48426; PI5P4Kalpha enzyme, ADP-Glo luminescence, 60 min; stronger effect = lower value; max response, %; 330,000 compounds, 1.2% hits; AID 652105; active = max response of -50% or lower; inconclusive = between -30% and -50%; inactive = -30% or higher; also: value at the top dose of about 77 µM; % is scaled to controls: 0 for no effect and ±100 for the full control effect
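ADP-Glo luminescence end-point after a 60 min room-temperature kinase reaction. PI5P4Kalpha and substrate in HEPES pH 7.4 buffer with EGTA, 0.1% CHAPS and 5% DMSO; ATP at 5 microM final.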
POLK inh: inhibitors of human DNA polymerase kappa; Q9UBT6; purified Pol kappa, fluorescent DNA synthesis assay, 10 min; Potency, µM (top dose mostly 107 µM), for inactives: at the top dose activity, negative = inhibition, hits mostly inhibitors; 400,000 compounds, 0.53% hits; AID 588579; also: potency is read from the fitted curve at half-maximal effect; % is scaled to controls: 0 for no effect and ±100 for the full control effect
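Kinetic fluorescence screen: compound preincubated 15 min RT with 10 nM enzyme; 50 nM substrate (final) initiates; reads at 0/10 min.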
Pol iota inh: inhibitors of human DNA polymerase iota | Q9UNA4 | Pol iota fluorescent replication assay, 10 min | Potency, µM (doses to about 115 µM), without a hit: top-dose activity, negative = inhibition, actives largely listed as inhibitors | 390,000 compounds, 1% hits | AID 588590; also: potency is read from the fitted curve at half-maximal effect
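Fluorescent replication assay read twice, at 0 min and 10 min after adding 50 nM (final) substrate. Enzyme (10 nM) and compounds were first incubated 15 min at room temperature; enzyme-free buffer wells were negative controls.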
Pol beta inh: DNA polymerase beta (human) inhibition; Pol beta primer extension/strand displacement, fluorescence kinetic; Potency, µM (highest dose often 114 µM), for the others: at the highest dose activity change, negative = inhibition, actives largely listed as inhibitors; 340,000 compounds, 1.3% hits; AID 485314; also: potency is read from the fitted curve at half-maximal effect; % is scaled to controls: 0 for no effect and ±100 for the full control effect
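Reaction started by 50 nM substrate onto compound-treated Pol beta (10 nM, 15 min preincubation, room temperature); plates read at 0 min and 10 min. Normalized concentration-effect data fitted by four-parameter Hill equation.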
Numbers without * were called inactive; u = inconclusive; x = no result given; [ ] = remark or other dose. Unless noted, calls follow the shape of the dose curve; as a rule, active = well fitted curve in the direction sought with a large enough effect; inconclusive = small, poorly fitted or top-dose-only effect, or another doubt; inactive = no such curve, though single readings can be large; an effect the other way counts as inactive or inconclusive.

SMILES	POLH inh	WRN helicase inh	PI5P4K alpha inh	POLK inh	Pol iota inh	Pol beta inh
CC(C)CCC(CC(C)O)C(=O)NNC(=S)Nc1ccccc1 (stereo unspecified)	-17%	-3%	0	-13%	13%	7%
Nc1ccc2nc3c(=O)n(CCc4ccccc4)c(=O)[nH]c3nc2c1	-7%	-20%	-63*	-26%	64%	u
CCOc1ccc(C(=O)NCCc2sc(-c3ccc(F)cc3)nc2C)cc1	-16%	x	x	-2%[60.1 µM]	-7%	-18%
COc1cc(/C=C2\SC(=S)N(NC(=O)c3ccncc3)C2=O)ccc1O	u	50µM*	-19	-29%	22µM*	-6%
Cc1nn2c(=O)cc(COc3ccc(/C=C(\C#N)C(=O)Nc4ccccc4C)cc3)nc2s1	-24%	x	x	u	20µM*	u
COc1ccc(-c2cc3nc4ccccc4n3c(N)c2C#N)cc1	-10%	-8%	-12	-6%	20%	4µM*
CC1=C(C(=O)Nc2cccc(C(=O)N3CCN(c4cccc(C(F)(F)F)c4)CC3)c2)SCCO1	u	1%	2	6%	39%	-16%
COc1cc2c(cc1OC)C1O[C@](c3ccsc3)(C2)Oc2cc(C)n(Cc3ccccc3)c(=O)c21	x	x	x	x	x	-1%[22.9 µM]
C=CCn1c(SCC(=O)c2ccc(O)c(O)c2)nnc1-c1cccc(OC)c1	11µM*	u	-20	32µM*	u	x
Cc1cccc(C(=O)Nc2ccc3oc(-c4ccncc4)nc3c2)c1	-12%	x	x	-4%	19%	u
Cc1csc2nc(-c3cccc(NC(=O)c4c(F)cccc4F)c3)cn12	-13%	x	x	-10%[60.1 µM]	7%	3%
CCN(CC)c1ccc(/C=C/c2ccc3ccccc3n2)cc1	x	x	x	40µM*	u	x
CN(C)/C=C/C1=C([N+](=O)[O-])C(c2cccc([N+](=O)[O-])c2)NC(=O)N1 (stereo unspecified)	u	-36%	-83*	-40%	u	-13%
COc1cccc(/C=N/NC(=O)c2cc(-c3cccn3C)n[nH]2)c1O	-10%	u	u	-32%	u	u
COc1cc(/C=C2\SC(=S)N(NC(=O)c3cccnc3)C2=O)ccc1O	u	50µM*	-23	u	16µM*	u
Cc1cc(C)n(-c2ccc(C(=O)O)cc2)n1	-14%	-6%	2	-2%	3%	26%
CCOc1cc(/C=N/Nc2nnc(C)n2N)ccc1O	-5%	17%	-1	-18%	8.9µM*	-24%
C/C(=N\Nc1ccc([N+](=O)[O-])cc1[N+](=O)[O-])c1cccnc1	-2%	1%	-2	-1%	u	58%
COC(=O)/C(=C/Nc1ccc(O)cc1)[N+](=O)[O-]	-10%	-6%	-2	-7%	7.1µM*	16%
CC(C)n1cc(/C=N/NC(=O)COc2cccc3cccnc23)c2ccccc21	u	u	0	-29%	7.9µM*	u
CC[n+]1ccc(C[n+]2ccccc2)c2ccccc21	1%	-18%	-53*	-11%	8%	18%
CC1CCn2c(nc3cc(C(=O)NCc4ccccc4)ccc32)C1 (stereo unspecified)	-4%	x	x	-1%[60.1 µM]	37%	9%
COc1ccc(-c2cc(=O)c3c(O)cc(O)cc3o2)cc1	-20%	0%	-1	1%	42%	x
COC(=O)c1c(C)oc2ccc(N(C(=O)Oc3ccccc3)S(=O)(=O)c3ccc(Cl)c([N+](=O)[O-])c3)cc12	u	-13%	u	-21%	45µM*	22µM*
O=C(Cn1c(=O)n(Cc2ccco2)c(=O)c2oc3ccccc3c21)Nc1ccc(F)cc1F	9%	x	x	-4%	0%	24%
SMILES	POLH inh	WRN helicase inh	PI5P4K alpha inh	POLK inh	Pol iota inh	Pol beta inh
CSc1ccc(C2C(C#N)=C(N)Oc3cc4c(cc32)OCO4)cc1 (stereo unspecified)	-4%	-6%[11.6 µM]	x	89µM*	-21%	6%
COCC(C)NCC(=O)NC(C)CCc1ccccc1 (stereo unspecified)	-9%	-16%	-10	-6%	18%	-5%
COc1ccc(OC)c(NC(=O)CN2C(=O)CC(C)Sc3ccccc32)c1 (stereo unspecified)	-19%	x	x	-13%	30%	18%
COc1ccc(C(=O)c2sc3nc(-c4ccc(F)cc4)ccc3c2N)cc1	-8%	x	x	-22%	-20%	3%
CCC(=O)N1CCc2cc(Br)cc(S(=O)(=O)CCC(=O)NCc3ccc(F)cc3)c21	-6%	x	x	8%	15%	11%
CC1(C(=O)NS(=O)(=O)Cc2ccccc2)CCN1C(=O)CCc1ccccc1 (stereo unspecified)	x	7%	1	x	x	x

High-throughput results as filed in PubChem BioAssay.
